Drawing on PubChem BioAssay (NCATS), this text covers Potency and viability for 21 compounds.

Records with an inconclusive call do not appear. Unmarked numbers belong to inactive results. Activity calls are given as the source filed them. Calls come from the whole dose curve; as a rule, active = well fitted curve in the direction sought with a large enough effect; inconclusive = small, poorly fitted or top-dose-only effect, or another doubt; inactive = no such curve, though single readings can be large; an effect the other way counts as inactive or inconclusive.

Experiment [1] deals with Aldehyde dehydrogenase, mitochondrial (Homo sapiens) (UniProt P05091). The experiment can be described thus: qHTS for Inhibitors of the Aldehyde Dehydrogenase Family (ALDH2) Primary screen (AID 2061308). Note: nearly all actives have a fitted effect of over 55% in size. Note: potency is the fitted concentration of half-maximal effect. Conditions: ALDH2 enzyme inhibition qHTS, 1536-well; series mostly up to 56 µM. In general terms: qHTS replaces the single test concentration by a dilution series.
In experiment [2] the target is Retinaldehyde dehydrogenase 3 (Homo sapiens) (UniProt P47895). In words: qHTS for Inhibitors of the Aldehyde Dehydrogenase Family (ALDH1A3) Validation screen (AID 2061312). Note: % is set by controls: 0 for no effect and ±100 for the full control effect; nearly all actives have a fitted effect of over 45% in size. The note with it: ALDH1A3 enzyme inhibition qHTS validation, fluorescence; series mostly up to 84.7 µM.
Experiment [3] shares this target. The experiment can be described thus: qHTS for Inhibitors of the Aldehyde Dehydrogenase Family (ALDH1A3) Primary screen (AID 2061315).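 Note: plate controls were DMSO vehicle for no effect and reference inhibitor for full effect.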 Conditions: ALDH inhibition qHTS; series mostly up to 56 µM.
Experiment [4] can be described thus: BET inhibitor-based combinations targeting novel dependencies in MECOM-rearranged (r) AML: OCI-AML3 cell line (AID 2202232). Note: nearly all actives have a fitted effect of over 35% in size. Note: potency is the fitted concentration of half-maximal effect. Conditions: CellTiter-Glo luminescence, 48 h; Potency: OCI-AML3 viability; series mostly up to 46 µM. Put shortly:
(§1)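 AML cell lines seeded at 500 cells/well, treated with 11-point dose curves for 48 h. Viability by CellTiter-Glo luminescence, normalised to DMSO and empty wells; activity expressed as AUC and per-cell-line Z-transformed AUC.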

The nature of experiment [5]: BET inhibitor-based combinations targeting novel dependencies in MECOM-rearranged (r) AML: MV-4-11 cell line (AID 2202233). Note: nearly all actives have a fitted effect of over 45% in size. Note: potency is the fitted concentration of half-maximal effect. The note with it: MV-4-11 AML viability, CellTiter-Glo luminescence, 48 h; series mostly up to 46 µM. In a few lines:
(§2)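 Cells at 500/well were exposed for 48 hr to MIPE v5.0 drugs as 11-point dose curves. Viability was read by CellTiter-Glo luminescence and normalized to DMSO and empty-well controls. Activity was expressed as AUC and per-cell-line Z-AUC.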
Background: ATP-based viability assays read luminescence as a measure of living cells.

Experiment [6] can be described thus: BET inhibitor-based combinations targeting novel dependencies in MECOM-rearranged (r) AML: HNT-34 cell line (AID 2202234). Note: nearly all actives have a fitted effect of over 35% in size. Note: potency is the fitted concentration of half-maximal effect. Conditions: HNT-34 AML viability, CellTiter-Glo luminescence, 48 h; series mostly up to 46 µM. In a few lines: as §2
Experiment [7] can be described thus: BET inhibitor-based combinations targeting novel dependencies in MECOM-rearranged (r) AML: UCSD-AML1 cell line (AID 2202235). Note: nearly all actives have a fitted effect of over 40% in size. Note: potency is the fitted concentration of half-maximal effect. Conditions: UCSD-AML1 AML cells viability, CellTiter-Glo, 48 h; series mostly up to 46 µM. In a few lines:
as §2

The nature of experiment [8]: BET inhibitor-based combinations targeting novel dependencies in MECOM-rearranged (r) AML: AML-194 cell line (AID 2202237; note: nearly all actives have a fitted effect of over 40% in size; note: potency is the fitted concentration of half-maximal effect). The note with it: AML-194 (MECOM-r AML) viability, CellTiter-Glo, 48 h; series mostly up to 46 µM. Put shortly:
as §1

Experiment [9] in a line: BET inhibitor-based combinations targeting novel dependencies in MECOM-rearranged (r) AML: AML-191 cell line (AID 2202236; note: nearly all actives have a fitted effect of over 35% in size; note: potency is the fitted concentration of half-maximal effect). Conditions: AML-191 viability, CellTiter-Glo luminescence, 48 h; series mostly up to 46 µM. Put shortly:
as §1

Experiment [10] has as its target Retinal dehydrogenase 2 (Homo sapiens) (UniProt O94788). In words: qHTS for Inhibitors of the Aldehyde Dehydrogenase Family (ALDH1A2) Confirmation screens (AID 2061314). Note: nearly all actives have a fitted effect of over 65% in size. Note: potency is the fitted concentration of half-maximal effect. The note with it: ALDH1A2 enzyme inhibition qHTS confirmation; series mostly up to 45.9 µM.
A short description of experiment [11]: BET inhibitor-based combinations targeting novel dependencies in MECOM-rearranged (r) AML: SET-2 cell line (AID 2202231).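 For viability: plate controls were DMSO treated cells for no effect and wells without cells for full effect.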 Note: nearly all actives have a fitted effect of over 35% in size. Note: potency is the fitted concentration of half-maximal effect. Conditions: SET-2 AML cells viability, CellTiter-Glo luminescence, 48 h; viability: hits give low values, concentration not given here. In a few lines: as §1
Experiment [12] addresses Aldehyde dehydrogenase 1A1 (Homo sapiens) (UniProt P00352). In words: qHTS for Inhibitors of the Aldehyde Dehydrogenase Family (ALDH1A1) Confirmatory screens (AID 2061316). Note: potency is the fitted concentration of half-maximal effect; nearly all actives have a fitted effect of over 65% in size. Conditions: ALDH inhibition qHTS; series mostly up to 47.3 µM.

For the compound `c1ccc(Cn2c(-c3ccc(OCC(C4CCNCC4)n4c(-c5ccccc5)nc5ccccc54)cc3)nc3ccccc32)cc1` (configuration not stated), the Potency result in experiment [1], in experiment [2] and in experiment [3] was “inactive” each time. For the same compound, the Potency in experiment [4] is 23.5 µM (active); in experiment [5], 8.33 µM (active); in experiment [6], 18.6 µM (active); in experiment [7], 26.3 µM (active); in experiment [8] it was 23.5 µM (active).
On to `CNCc1ccc(C)c(NC(=O)c2ccc(Nc3nc(-c4ccccc4)c4ccccc4n3)cc2)c1`, for which the Potency result in [1], in [2] and in experiment [3] was “inactive” in each case. The Potency is 16.6 µM (active) in experiment [4], 13.2 µM (active) in experiment [5], 20.9 µM (active) in experiment [6] and 20.9 µM (active) in experiment [9].
In the case of `c1nc(NCC2CCCOC2)c2cc(-c3ccc4c(c3)OCO4)ccc2n1` (configuration not stated), the Potency entry in [1] and in experiment [3] was “inactive” in each case. The Potency in experiment [10] was 11.3 µM (active).
Take `Cc1c(NC(=O)OC[C@@H]2COCCN2)cn2ncnc(Nc3ccc4c(cnn4Cc4cccc(F)c4)c3)c12`: the Potency entry in experiment [1], in [2] and in experiment [3] was “inactive” each time. Besides, the Potency in experiment [4] is 10.5 µM (active); in experiment [5], 18.6 µM (active); in experiment [6], 20.9 µM (active); in [8], 23.5 µM (active).
On to `COc1ccc(C(=O)CC2(O)C(=O)Nc3c(Cl)ccc(Cl)c32)cc1` (configuration not stated), for which the Potency entry in experiment [1], in experiment [2], in experiment [3] and in [5] was “inactive” throughout. Further, the results for the Potency in experiment [11], in [9] and in experiment [8] were 0.934 µM (active), 1.05 µM (active) and 1.86 µM (active), respectively.
In general, viability refers to a read-out of living cells in per cent, often relative to untreated cells. For the compound `Cc1cnc(-c2ccccc2C(C)C)nc1NCc1ccc(-n2ccnn2)cc1`, the Potency entry in experiment [1], in experiment [2], in [3] and in experiment [8] was “inactive” in each case. Further, the viability in [11] is 86.2%.
In the case of `CCOC(=O)[C@@H](N)Cc1ccc(-c2cc(O[C@H](c3ccc(Cl)cc3-n3ccc(C)n3)C(F)(F)F)nc(N)n2)cc1`, the Potency result in experiment [1], in experiment [2], in experiment [3] and in experiment [7] was “inactive” each time. For the same compound, the Potency is 26.3 µM (active) in experiment [11]; 11.8 µM (active) in [4]; 9.34 µM (active) in experiment [5]; 23.5 µM (active) in experiment [6]; 23.5 µM (active) in experiment [9]; 26.3 µM (active) in experiment [8].
`CS(=O)(=O)N1CCN(c2nc(-c3ccc(Br)cc3)cs2)CC1`: the Potency entry in [1], in experiment [10] and in experiment [3] was “inactive” in each case.
As for `Cc1ccc(-c2ccc(=O)n(CC(=O)N(C)C(C)c3ccco3)c2)cc1` (configuration not stated), the Potency result in experiment [1] and in experiment [3] was “inactive” each time. Further, the Potency in experiment [10] was 2.01 µM (active).
For the compound `O=C(Nc1cn[nH]c1-c1nc2ccc(CN3CCOCC3)cc2[nH]1)NC1CC1`, the Potency result in [1], in experiment [2] and in [3] was “inactive” each time. Moreover, the Potency in experiment [4] is 4.68 µM (active); in experiment [5] it was 0.0263 µM (active); in [6], 0.332 µM (active); in [7], 0.118 µM (active); in experiment [9], 2.09 µM (active); in experiment [8], 2.09 µM (active).
In the case of `N#Cc1c(-c2ccc(Cl)cc2)no[n+]1[O-]`, the values for the Potency in experiment [1] and in experiment [10] were 7.94 µM (active) and 10.1 µM (active), respectively. For the same compound, the Potency result in [3] was “inactive”.
In the case of `COC(C)(C)CCn1nc(Nc2c(C)cccc2C)c2cnc(Nc3ccc(OCCN4CCCC4)c(F)c3)nc21`, the Potency entry in [1], in [2] and in experiment [3] was “inactive” each time. In addition, the Potency in experiment [11] is 18.6 µM (active); in experiment [4], 20.9 µM (active); in [5] it was 5.25 µM (active); in experiment [6], 0.0661 µM (active); in [7], 9.34 µM (active); in experiment [8], 14.8 µM (active).
For `CC(=O)Nc1ccc(-c2csc(N3CCC(C(N)=O)CC3)n2)cc1`, the Potency result in experiment [1] and in experiment [3] was “inactive” each time. In addition, the Potency in [10] was 22.5 µM (active).
With `CCOc1ccc(NC(=O)NCC2CCCN2c2ccc(OC)cc2)cc1` (configuration not stated), in [1], the Potency entry was “inactive”. Also, the Potency in experiment [10] was 14.2 µM (active).
As to `Cn1c(=O)c2c(ncn2CC2OCCO2)n(C)c1=O`, the Potency result in experiment [1], in [2], in experiment [3], in [4], in experiment [5] and in [6] was “inactive” in each case. Further, the Potency entry in experiment [7], in [9] and in [8] was “inactive” each time.
`CCC(=O)NS(=O)(=O)c1ccc(-c2c(-c3ccccc3)noc2C)cc1`: the Potency entry in experiment [1], in experiment [2], in [3], in [4], in experiment [5] and in [6] was “inactive” in each case. Further, the Potency entry in experiment [9] was “inactive”. Besides, in [11], the viability was 114%.
In the case of `Cc1cnc(Nc2ccc(CN3CCOCC3)cc2)nc1Nc1cccc(S(=O)(=O)NC(C)(C)C)c1`, the Potency entry in experiment [1], in experiment [2] and in [3] was “inactive” throughout. Moreover, the Potency in experiment [11] was 2.63 µM (active); in [4], 2.63 µM (active); in [5], 0.417 µM (active); in experiment [6], 1.18 µM (active); in [7] it was 1.48 µM (active); in experiment [9] it was 2.63 µM (active). The Potency in experiment [8] is 2.35 µM (active).
`Cn1ncc(Cl)c1-c1cc(C(=O)NC(CN)Cc2ccc(F)c(F)c2)oc1Cl` (configuration not stated): the Potency result in [1], in experiment [2] and in experiment [3] was “inactive” throughout. For the same compound, the Potency is 18.6 µM (active) in [4]; 11.8 µM (active) in [5]; 18.6 µM (active) in experiment [6]; 13.2 µM (active) in experiment [7]; 20.9 µM (active) in experiment [9]; 18.6 µM (active) in experiment [8].
Turning to `O=C(NCC#CCSc1nnc(-c2cccc3ccccc23)o1)c1cccs1`, the Potency result in experiment [1] and in experiment [3] was “inactive” in each case. In addition, the Potency in experiment [10] was 12.7 µM (active); in experiment [12], 8.96 µM (active).
On to `N#Cc1c(-c2ccc(F)c(Br)c2)no[n+]1[O-]`, for which the Potency in experiment [1] was 3.98 µM (active); in experiment [10], 2.52 µM (active); in experiment [12], 20.1 µM (active). The Potency entry in [3] is “inactive”.
Regarding `C[C@H]1O[C@@H](O[C@H]2[C@@H](O)C[C@H](O[C@H]3[C@@H](O)C[C@H](O[C@H]4CC[C@@]5(C)[C@H](CC[C@@H]6[C@@H]5C[C@@H](O)[C@]5(C)[C@@H](C7=CC(=O)OC7)CC[C@]65O)C4)O[C@@H]3C)O[C@@H]2C)C[C@H](O)[C@@H]1O`, the Potency entry in [1], in experiment [2] and in experiment [3] was “inactive” throughout. The Potency in experiment [4] is 0.118 µM (active); in [5], 0.105 µM (active); in experiment [6], 0.105 µM (active); in [7] it was 0.132 µM (active); in [9] it was 0.132 µM (active); in experiment [8], 0.118 µM (active).
